Test [1] addresses Leukocyte tyrosine kinase receptor (Homo sapiens) (UniProt P29376). As to conditions: at 1 µM.
Test [2] concerns the target Tyrosine-protein kinase Lyn (Homo sapiens) (UniProt P07948). As to conditions: at 0.1 µM.
For test [3] the target is unchanged. The conditions noted are these: at 1 µM.
For test [4] the target is unchanged. As to conditions: at 0.1 µM. The source holds these as a separate data set.
Test [5] has the same target. The conditions noted are these: at 1 µM. The source holds these as a separate data set.
Test [6] deals with T1, Tyrosine-protein kinase Mer (Homo sapiens) (UniProt Q12866).
T1 sequence (whole entry): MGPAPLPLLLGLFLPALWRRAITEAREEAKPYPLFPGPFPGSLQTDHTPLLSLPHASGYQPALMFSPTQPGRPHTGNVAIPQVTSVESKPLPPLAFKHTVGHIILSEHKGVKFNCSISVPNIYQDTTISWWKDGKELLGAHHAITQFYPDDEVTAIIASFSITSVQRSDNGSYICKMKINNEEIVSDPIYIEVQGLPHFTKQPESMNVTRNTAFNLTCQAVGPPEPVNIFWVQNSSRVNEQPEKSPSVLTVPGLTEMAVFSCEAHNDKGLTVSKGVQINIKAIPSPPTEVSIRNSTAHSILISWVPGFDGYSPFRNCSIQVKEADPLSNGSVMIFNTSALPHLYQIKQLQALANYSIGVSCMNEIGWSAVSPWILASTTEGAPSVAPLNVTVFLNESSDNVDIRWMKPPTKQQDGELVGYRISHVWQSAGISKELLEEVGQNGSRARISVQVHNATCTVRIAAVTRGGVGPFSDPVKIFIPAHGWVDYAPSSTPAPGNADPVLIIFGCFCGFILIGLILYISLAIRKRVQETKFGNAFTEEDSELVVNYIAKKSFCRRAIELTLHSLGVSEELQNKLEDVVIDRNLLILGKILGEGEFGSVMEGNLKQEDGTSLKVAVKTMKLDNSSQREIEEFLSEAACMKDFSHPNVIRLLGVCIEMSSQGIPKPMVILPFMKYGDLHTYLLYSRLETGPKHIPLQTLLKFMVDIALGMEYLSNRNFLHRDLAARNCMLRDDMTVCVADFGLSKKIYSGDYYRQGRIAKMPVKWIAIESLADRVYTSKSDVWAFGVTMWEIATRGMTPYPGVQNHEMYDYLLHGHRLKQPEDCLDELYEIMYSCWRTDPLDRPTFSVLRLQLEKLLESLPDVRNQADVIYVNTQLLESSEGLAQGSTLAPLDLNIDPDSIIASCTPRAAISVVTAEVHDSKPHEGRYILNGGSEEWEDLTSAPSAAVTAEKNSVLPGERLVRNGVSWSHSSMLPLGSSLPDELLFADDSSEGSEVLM
As to conditions: at 0.1 µM.

The target in test [7] is T1, Tyrosine-protein kinase Mer (Homo sapiens). The conditions noted are these: at 1 µM.
In test [8] the target is Hepatocyte growth factor receptor (Homo sapiens) (UniProt P08581). The conditions noted are these: at 0.1 µM.
For test [9] the target is unchanged. As to conditions: at 1 µM.
For test [10], the target named is T2, Muscle, skeletal receptor tyrosine-protein kinase (Homo sapiens) (UniProt O15146).
T2 sequence (whole entry): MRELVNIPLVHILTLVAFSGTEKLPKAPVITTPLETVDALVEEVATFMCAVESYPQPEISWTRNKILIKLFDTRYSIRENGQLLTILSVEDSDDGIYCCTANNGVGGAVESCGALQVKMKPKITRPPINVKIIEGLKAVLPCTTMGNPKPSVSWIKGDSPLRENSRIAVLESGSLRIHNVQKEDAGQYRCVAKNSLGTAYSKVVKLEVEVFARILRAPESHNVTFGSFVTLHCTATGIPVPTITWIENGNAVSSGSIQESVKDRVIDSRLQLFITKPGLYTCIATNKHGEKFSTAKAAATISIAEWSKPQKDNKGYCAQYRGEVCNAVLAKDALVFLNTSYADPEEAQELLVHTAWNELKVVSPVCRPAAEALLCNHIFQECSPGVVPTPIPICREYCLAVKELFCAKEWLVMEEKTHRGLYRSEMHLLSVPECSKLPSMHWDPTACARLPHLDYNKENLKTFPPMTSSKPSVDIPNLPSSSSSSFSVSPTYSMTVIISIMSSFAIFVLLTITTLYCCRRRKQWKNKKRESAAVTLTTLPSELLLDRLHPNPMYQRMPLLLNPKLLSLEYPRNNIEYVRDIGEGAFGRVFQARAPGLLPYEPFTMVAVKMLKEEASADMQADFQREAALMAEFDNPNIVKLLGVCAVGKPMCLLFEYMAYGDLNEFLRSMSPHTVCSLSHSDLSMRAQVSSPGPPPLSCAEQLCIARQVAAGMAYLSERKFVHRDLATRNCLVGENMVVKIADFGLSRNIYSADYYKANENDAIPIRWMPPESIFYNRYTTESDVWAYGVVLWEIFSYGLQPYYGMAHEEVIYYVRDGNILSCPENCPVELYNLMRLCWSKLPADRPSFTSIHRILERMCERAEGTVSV
As to conditions: at 0.1 µM.

In test [11] the target is T2, Muscle, skeletal receptor tyrosine-protein kinase (Homo sapiens). As to conditions: at 1 µM.
The target in test [12] is Platelet-derived growth factor receptor alpha (Homo sapiens) (UniProt P16234). As to conditions: at 0.1 µM.
Test [13] shares this target. As to conditions: at 1 µM.
The test system of test [14] is Platelet-derived growth factor receptor alpha (Homo sapiens), P16234 [D842V]. The conditions noted are these: at 0.1 µM.
Test [15] shares this test system. As to conditions: at 1 µM.
The subject of test [16] is Platelet-derived growth factor receptor alpha (Homo sapiens), P16234 [T674I]. The conditions noted are these: at 0.1 µM.
Test [17] shares this test system. As to conditions: at 1 µM.
The test system of test [18] is Platelet-derived growth factor receptor alpha (Homo sapiens), P16234 [V561D]. The conditions noted are these: at 0.1 µM.
Test [19] has the same test system. As to conditions: at 1 µM.
The target of test [20] is Platelet-derived growth factor receptor beta (Homo sapiens) (UniProt P09619). As to conditions: at 0.1 µM.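 Also: reported value is the mean percent inhibition of the kinase.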

Values joined by “and” are separate entries in the source; they are usually repeats but may differ in a detail not shown here. Equal entries are not always repeated.

The inhibition is the relative decrease from the control value, in per cent.

Sequence of Platelet-derived growth factor receptor beta (Homo sapiens) (P09619 whole entry): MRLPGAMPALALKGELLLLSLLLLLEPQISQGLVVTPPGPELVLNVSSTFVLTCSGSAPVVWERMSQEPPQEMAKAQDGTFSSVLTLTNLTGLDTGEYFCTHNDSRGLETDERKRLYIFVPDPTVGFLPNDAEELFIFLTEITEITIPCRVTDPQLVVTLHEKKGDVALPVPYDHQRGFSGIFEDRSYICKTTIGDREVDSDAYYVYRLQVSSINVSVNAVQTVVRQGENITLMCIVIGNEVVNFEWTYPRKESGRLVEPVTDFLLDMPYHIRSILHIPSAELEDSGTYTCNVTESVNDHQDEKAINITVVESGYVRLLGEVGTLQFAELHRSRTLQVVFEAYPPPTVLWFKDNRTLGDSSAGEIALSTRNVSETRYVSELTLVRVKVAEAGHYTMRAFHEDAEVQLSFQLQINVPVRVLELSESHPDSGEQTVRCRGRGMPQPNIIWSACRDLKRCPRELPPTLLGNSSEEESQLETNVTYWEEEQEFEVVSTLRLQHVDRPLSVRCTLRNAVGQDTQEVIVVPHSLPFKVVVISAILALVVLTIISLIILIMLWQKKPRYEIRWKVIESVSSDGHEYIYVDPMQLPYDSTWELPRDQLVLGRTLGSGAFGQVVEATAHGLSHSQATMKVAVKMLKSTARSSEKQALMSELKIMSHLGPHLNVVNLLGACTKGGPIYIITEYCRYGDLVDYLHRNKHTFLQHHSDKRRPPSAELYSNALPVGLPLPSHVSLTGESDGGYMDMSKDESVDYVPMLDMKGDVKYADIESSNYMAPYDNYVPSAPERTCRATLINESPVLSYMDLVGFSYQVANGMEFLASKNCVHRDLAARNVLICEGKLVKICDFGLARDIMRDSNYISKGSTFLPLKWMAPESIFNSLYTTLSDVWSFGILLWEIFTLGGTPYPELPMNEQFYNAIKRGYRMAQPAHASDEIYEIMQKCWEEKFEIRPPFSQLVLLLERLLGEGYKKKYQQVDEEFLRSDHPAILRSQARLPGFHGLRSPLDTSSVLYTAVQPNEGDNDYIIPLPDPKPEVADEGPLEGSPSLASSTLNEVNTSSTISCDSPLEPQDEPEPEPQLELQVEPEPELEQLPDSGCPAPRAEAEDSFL
Sequence of Platelet-derived growth factor receptor alpha (Homo sapiens), P16234 [D842V] (P16234 whole entry D842V): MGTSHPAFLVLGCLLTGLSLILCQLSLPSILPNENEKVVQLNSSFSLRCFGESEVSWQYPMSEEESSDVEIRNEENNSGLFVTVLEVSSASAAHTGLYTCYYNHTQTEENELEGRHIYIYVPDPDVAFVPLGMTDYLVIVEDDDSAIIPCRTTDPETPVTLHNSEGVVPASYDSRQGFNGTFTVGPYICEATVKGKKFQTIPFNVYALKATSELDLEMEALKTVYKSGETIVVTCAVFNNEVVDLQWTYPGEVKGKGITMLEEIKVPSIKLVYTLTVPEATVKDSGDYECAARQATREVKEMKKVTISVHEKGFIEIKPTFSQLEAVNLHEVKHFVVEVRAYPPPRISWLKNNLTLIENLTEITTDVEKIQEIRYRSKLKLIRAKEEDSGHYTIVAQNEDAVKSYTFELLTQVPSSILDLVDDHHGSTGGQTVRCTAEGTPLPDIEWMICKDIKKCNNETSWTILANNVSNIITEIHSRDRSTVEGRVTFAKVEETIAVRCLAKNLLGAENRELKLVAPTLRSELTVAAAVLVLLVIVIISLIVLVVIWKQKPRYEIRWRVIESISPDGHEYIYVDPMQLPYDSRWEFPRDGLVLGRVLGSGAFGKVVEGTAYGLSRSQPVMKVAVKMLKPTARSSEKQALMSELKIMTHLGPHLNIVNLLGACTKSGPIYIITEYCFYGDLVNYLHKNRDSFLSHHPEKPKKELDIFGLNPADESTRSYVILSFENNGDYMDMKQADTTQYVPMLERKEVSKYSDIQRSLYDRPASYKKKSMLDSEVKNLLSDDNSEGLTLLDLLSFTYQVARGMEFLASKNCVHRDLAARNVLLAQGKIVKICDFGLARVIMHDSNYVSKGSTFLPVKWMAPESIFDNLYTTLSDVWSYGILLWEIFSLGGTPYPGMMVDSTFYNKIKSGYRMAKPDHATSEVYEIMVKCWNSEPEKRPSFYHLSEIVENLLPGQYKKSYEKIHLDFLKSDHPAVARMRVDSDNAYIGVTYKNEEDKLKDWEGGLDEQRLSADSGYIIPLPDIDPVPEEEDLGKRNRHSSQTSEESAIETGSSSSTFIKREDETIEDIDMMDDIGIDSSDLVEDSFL
Sequence of Leukocyte tyrosine kinase receptor (Homo sapiens) (P29376 whole entry): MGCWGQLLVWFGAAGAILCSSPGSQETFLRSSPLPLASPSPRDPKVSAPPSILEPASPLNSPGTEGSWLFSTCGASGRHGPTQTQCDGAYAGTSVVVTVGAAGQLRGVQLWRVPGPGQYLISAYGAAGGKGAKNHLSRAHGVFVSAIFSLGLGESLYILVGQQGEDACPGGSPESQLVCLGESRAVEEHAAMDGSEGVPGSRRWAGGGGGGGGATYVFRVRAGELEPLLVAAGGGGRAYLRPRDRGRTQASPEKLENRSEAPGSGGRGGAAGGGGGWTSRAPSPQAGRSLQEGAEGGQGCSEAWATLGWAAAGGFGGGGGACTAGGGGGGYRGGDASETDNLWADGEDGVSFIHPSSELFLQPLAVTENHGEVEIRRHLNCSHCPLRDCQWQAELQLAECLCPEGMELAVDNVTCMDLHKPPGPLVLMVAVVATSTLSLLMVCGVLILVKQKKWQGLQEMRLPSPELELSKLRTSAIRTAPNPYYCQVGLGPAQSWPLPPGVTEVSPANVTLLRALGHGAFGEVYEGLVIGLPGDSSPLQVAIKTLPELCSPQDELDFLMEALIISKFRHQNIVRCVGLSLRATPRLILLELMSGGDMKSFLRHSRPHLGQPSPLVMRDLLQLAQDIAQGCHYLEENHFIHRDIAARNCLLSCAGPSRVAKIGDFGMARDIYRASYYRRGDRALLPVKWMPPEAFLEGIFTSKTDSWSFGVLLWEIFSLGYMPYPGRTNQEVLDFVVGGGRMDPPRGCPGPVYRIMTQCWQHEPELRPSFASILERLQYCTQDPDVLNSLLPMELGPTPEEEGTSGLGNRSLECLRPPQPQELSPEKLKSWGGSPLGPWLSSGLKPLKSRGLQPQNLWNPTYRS
Sequence of Hepatocyte growth factor receptor (Homo sapiens) (P08581 whole entry): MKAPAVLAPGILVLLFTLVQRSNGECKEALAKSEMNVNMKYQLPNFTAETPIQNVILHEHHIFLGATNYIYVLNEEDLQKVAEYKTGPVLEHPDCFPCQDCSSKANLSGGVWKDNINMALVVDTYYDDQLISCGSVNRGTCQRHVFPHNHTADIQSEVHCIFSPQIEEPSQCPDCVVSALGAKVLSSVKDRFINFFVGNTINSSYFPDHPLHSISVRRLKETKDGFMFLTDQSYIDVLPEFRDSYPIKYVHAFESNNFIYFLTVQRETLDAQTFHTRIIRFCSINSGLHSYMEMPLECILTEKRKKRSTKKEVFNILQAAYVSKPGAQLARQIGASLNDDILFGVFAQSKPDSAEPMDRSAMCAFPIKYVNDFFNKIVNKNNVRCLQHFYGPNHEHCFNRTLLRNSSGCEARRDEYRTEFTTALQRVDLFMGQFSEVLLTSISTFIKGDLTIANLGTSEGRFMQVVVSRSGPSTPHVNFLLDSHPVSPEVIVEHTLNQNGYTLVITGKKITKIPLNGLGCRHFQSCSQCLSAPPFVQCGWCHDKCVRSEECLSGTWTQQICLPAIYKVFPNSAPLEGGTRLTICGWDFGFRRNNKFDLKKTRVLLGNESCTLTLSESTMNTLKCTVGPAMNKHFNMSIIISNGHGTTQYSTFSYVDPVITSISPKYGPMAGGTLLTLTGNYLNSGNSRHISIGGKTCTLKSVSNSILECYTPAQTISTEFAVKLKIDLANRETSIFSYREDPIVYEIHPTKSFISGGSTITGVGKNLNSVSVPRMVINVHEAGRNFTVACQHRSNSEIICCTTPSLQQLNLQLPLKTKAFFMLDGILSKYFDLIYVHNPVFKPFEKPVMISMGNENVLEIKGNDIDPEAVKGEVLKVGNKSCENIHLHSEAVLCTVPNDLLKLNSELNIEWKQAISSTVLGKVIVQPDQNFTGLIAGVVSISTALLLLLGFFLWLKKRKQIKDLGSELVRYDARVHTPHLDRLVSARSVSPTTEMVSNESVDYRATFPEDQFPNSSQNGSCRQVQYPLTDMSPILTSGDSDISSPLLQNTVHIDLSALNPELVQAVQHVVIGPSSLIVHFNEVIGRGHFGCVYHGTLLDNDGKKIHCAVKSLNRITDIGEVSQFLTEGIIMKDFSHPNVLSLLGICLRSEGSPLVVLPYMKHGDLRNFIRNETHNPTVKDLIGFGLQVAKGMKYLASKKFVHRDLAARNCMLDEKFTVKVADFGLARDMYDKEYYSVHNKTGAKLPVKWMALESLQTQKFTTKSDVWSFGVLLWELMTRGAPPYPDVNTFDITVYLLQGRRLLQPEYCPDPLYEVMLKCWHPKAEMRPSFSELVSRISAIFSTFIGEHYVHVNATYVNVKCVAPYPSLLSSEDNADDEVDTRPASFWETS
Sequence of Tyrosine-protein kinase Lyn (Homo sapiens) (P07948 2-512 limits assumed): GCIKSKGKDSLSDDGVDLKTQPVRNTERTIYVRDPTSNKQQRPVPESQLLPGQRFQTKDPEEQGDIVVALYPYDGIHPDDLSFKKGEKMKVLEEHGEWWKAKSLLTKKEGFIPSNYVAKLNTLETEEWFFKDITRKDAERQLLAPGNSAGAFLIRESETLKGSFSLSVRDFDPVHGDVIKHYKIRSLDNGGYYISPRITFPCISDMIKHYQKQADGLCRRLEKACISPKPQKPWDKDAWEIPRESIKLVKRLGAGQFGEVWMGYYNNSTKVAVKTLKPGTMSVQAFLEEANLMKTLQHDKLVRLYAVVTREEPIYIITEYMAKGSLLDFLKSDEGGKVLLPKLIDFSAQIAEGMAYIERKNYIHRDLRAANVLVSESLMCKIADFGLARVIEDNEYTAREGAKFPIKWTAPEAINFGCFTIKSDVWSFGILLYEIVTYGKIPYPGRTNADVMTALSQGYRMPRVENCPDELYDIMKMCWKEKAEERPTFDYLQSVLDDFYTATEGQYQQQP

On to `N#Cc1cccc(Nc2ncc(-c3ccccc3)o2)c1`, for which the inhibition in test [1] came to 3.55%; in test [2], 3.97%; in test [3], 10.5%; in test [4] it was 2.56%; in [5], 9.05%; in [6], 0.53%. Also, the inhibition is 4.24% in test [7]; 2.46% in [8]; 5.36% in test [9]; 1.86% in [10]; 2.86% in [11]; 5.63% in test [12]. Besides, the inhibition in [13] is 17%; in test [14] it was 1.11%; in test [15], 3.47%; in test [16], 6.26%; in [17], 36.3%; in test [18], 16.2%. The inhibition was found to be 36.8% in [19] and 7.37% in [20].

For the compound `CN1CCN(Cc2ccc(-c3cc4ncnc(Nc5ccc(OCc6cccc(F)c6)c(Cl)c5)c4s3)o2)CC1`, the inhibition in test [1] was 6.82% and 9.25%; in test [2], 3.27% and 7.55%; in test [3], 9.39% and 15.3%; in [4] it was 2.07% and 5.46%; in test [5], 6.51% and 12%; in test [6], 8.38% and 10.3%. In addition, the inhibition in test [7] was 48.5% and 49.4%; in test [8], 11.1% and 5.95%; in test [9] it was 24.3% and 34.3%; in test [10], 0.99% and 4.74%; in test [11] it was 1.12% and 8.01%; in test [12], 6.77% and 7.26%. For the same compound, the inhibition is 16.9% and 23.4% in test [13]; 3.07% and 3.74% in [14]; 6.44% and 9.07% in [15]; 4.32% and 7.13% in test [16]; 13.9% and 20% in test [17]; 5.61% and 3.37% in test [18]. Also, the inhibition was 13.1% and 11.5% in [19]; 2.48% and 3.36% in test [20].

As to `CS(=O)(=O)CCNCc1ccoc1-c1ccc2ncnc(Nc3ccc(OCc4ccccc4)cc3)c2c1`, the inhibition in test [1] was found to be 1.37%; in test [2], 2.38%; in test [3] it was 4.27%; in test [4] it was 1.69%; in test [5] it was 4.32%; in test [6] it was 3.82%. Moreover, the inhibition is 25.2% in [7]; 3.02% in [8]; 4.88% in test [9]; 1.36% in test [10]; 3.07% in test [11]; 7.98% in test [12]. Also, the inhibition was 15.1% in [13]; -0.69% in test [14]; 2.14% in [15]; 4.43% in [16]; 8.96% in test [17]; 1.67% in test [18]. For the same compound, the inhibition in test [19] is 7.53%; in test [20] it was 0.39%.

For the compound `NC(=O)c1ccc2c(-c3ccnc(NCCCO)n3)c(-c3ccc(F)cc3)nn2c1`, the inhibition in [1] was 6.21%; in test [2] it was 6.82%; in test [3], 12.1%; in test [4], 4.82%; in [5], 10.6%; in test [6] it was 5.01%. The inhibition in [7] stood at 14.2%; in test [8] it was 7.18%; in [9], 15.1%; in test [10] it was 3.34%; in [11] it was 2.08%; in test [12] it was 5.5%. The inhibition in test [13] was 16.9%; in test [14], 4.25%; in test [15] it was 8.75%; in test [16] it was 6.06%; in test [17], 6.59%; in [18], 4.18%. In addition, the inhibition in test [19] came out at 14.3%; in test [20] it was 4.83%.

As for `COc1cc(N2CCN(C(C)C)CC2)ccc1Nc1nc(Nc2cccc3ncccc23)c2cc[nH]c2n1`, the inhibition came to 80.2% in [1]; 0.41% in test [2]; 2.82% in [3]; 0.31% in test [4]; 2.18% in test [5]; 0.54% in test [6]. Moreover, the inhibition in [7] was 2.09%; in [8], -2.89%; in [9] it was -1.9%; in [10], 5.11%; in test [11] it was 9.48%; in test [12] it was 2.96%. The inhibition stood at 15.3% in [13]; 0.2% in [14]; 5.09% in [15]; 2.09% in test [16]; 2.26% in test [17]; 3.08% in test [18]. In addition, the values for the inhibition in [19] and in test [20] were 14.8% and 1.3%, respectively.

For the compound `CC1(C)CC(n2cnc(-c3ccc(F)cc3)c2-c2ccnc(N)n2)CC(C)(C)N1`, the inhibition in test [1] is 0.76%; in test [2], 0.33%; in test [3] it was 2.44%; in test [4], -0.62%; in test [5], 0.86%; in test [6] it was 0.86%. For the same compound, the inhibition in test [7] is 3.06%; in test [8], -5.05%; in [9] it was 5.56%; in test [10], 0.69%; in [11], 5.42%; in [12] it was 3.29%. Also, the inhibition in [13] is 5.34%; in test [14], 1.19%; in test [15] it was 0.18%; in test [16] it was 2.4%; in test [17], 4.71%; in test [18], -0.6%. Besides, the results for the inhibition in test [19] and in test [20] were 3.08% and 5.64%, respectively.

For the compound `COc1cccc(-n2ncc3c(N/N=C/c4ccc(C(=O)NCCN(C)C)cc4)ncnc32)c1`, the inhibition in test [1] was found to be 4.37%; in [2], 56.9%; in [3], 88.1%; in test [4], 51%; in test [5], 86.3%; in test [6], 16.8%. For the same compound, the inhibition was found to be 59.3% in [7]; 12.9% in test [8]; 55.7% in test [9]; 40.4% in [10]; 80.3% in test [11]; 42.3% in [12]. For the same compound, the inhibition in [13] worked out at 74.1%; in [14] it was 55.7%; in test [15], 88.8%; in [16], 20.5%; in [17] it was 78.5%; in test [18], 44%. The inhibition in test [19] was 85.5%; in test [20] it was 62.4%.

Source of the values: ChEMBL document CHEMBL1961873, “Compounds: GSK PKIS; Assays: Nanosyn kinase panel” (2012).
